Shown are actives, neighbours in structure and some others; about 2.1% of the full set was active somewhere.
TDP-43 yeast inh: rescues yeast growth from TDP-43 toxicity; TDP-43 expressing yeast growth rescue, BacTiter-Glo, 24 h; Potency, µM (series often up to 46.1 µM), inactives show at the highest dose growth rescue (activation), usual class: activators; actives 1.8% (n = 410,000); AID 652104; also: % of control where 0% means no effect; nearly all actives have a fitted effect of over 50% in size
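In this qHTS, compounds that restore growth of yeast expressing TDP-43 appear as activators. Cells (OD600=0.02, galactose medium, raffinose-pregrown) are incubated with compound 24 hr at 30 deg C and growth is quantified by BacTiter-Glo.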
aSyn yeast inh: alpha-synuclein toxicity inhibition in yeast. actives 0.14% (n = 370,000). Yeast expressing alpha-synuclein, growth rescue, BacTiter-Glo, 24 h. Potency, µM (highest dose often 46.1 µM), without a hit: at the highest dose growth rescue (activation), hits mostly activators; also: % of control where 0% means no effect; nearly all actives have a fitted effect of over 65% in size
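Readout is rescue of growth in alpha-synuclein-expressing yeast, so inhibitors of toxicity appear as activators. Growth after 24 hr at 30 deg C in galactose medium is quantified by luminescence.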
Abeta yeast res: A-beta toxicity reversal in yeast; yeast expressing A-beta42, growth rescue, OD600, 48 h; response scale: 0% DMSO, 100% iron-clioquinol control; Potency, µM (titrated, usually from 46.1 µM), most hits filed as activators; actives 0.063% (n = 410,000); AID 1347071; also: nearly all actives have a fitted effect of over 55% in size
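Yeast A-beta toxicity model in growth medium with pinned compounds, 48 h at 30 C; growth read as absorbance at 600 nm. Normalized to FeCl3/clioquinol equimolar mix (positive) and DMSO (negative).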
FUS yeast rescue: rescues growth of FUS-expressing yeast. Potency, µM (titrated, usually from 76.6 µM), most hits filed as activators. actives 0.24% (n = 390,000). S. cerevisiae FUS-expressing, growth rescue, OD600, 24 h;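 also: plate controls were DMSO vehicle for no effect and reference control for full effect; nearly all actives have a fitted effect of over 55% in size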
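S. cerevisiae expressing FUS from galactose induction served as the toxicity model. Growth after 24hr at 30C, read as absorbance at 600 nm, indicates suppression of toxicity; compounds dosed at several concentrations.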
* hit, by the source's call; i = inactive; ? = inconclusive; . = no result shown; [ ] = dose if it differs, or a comment. Calls follow the shape of the dose curve; as a rule, active = well fitted curve in the direction sought with a large enough effect; inconclusive = small, poorly fitted or top-dose-only effect, or another doubt; inactive = no such curve, though single readings can be large; an effect the other way counts as inactive or inconclusive. Potency is read from the fitted curve at half-maximal effect.

SMILES | TDP-43 yeast inh | aSyn yeast inh | Abeta yeast res | FUS yeast rescue
COc1cccc(C(=O)Nc2nc(-c3ccccc3)c(-c3ccccc3)o2)c1 | 20µM* | ? | 15.8µM* | i
O=C(Nc1ccccn1)c1cccc(S(=O)(=O)N2CCCc3ccccc32)c1 | 25.1µM* | 9.1%[1.84 µM] | i | i
C[C@@]12CCC3[C@@](CCC4[C@@]3(C)CCC[C@@]4(C)C(=O)O)(CC1=O)C2 (stereo partly specified) | 20µM* | 5.0% | i | i
Cc1cc(-c2ccco2)c(C#N)c2nc3ccccc3n12 | 3.98µM* | 0.562µM* | i | i
CCOc1c2ccoc2nc2c(OC)c(OC)ccc12 | 20.8% | -4.1% | i | i
Cc1nc2ccc(NC(=O)COc3cccc(F)c3)cc2s1 | 20µM* | -51.2% | i | i
C/C(=N\NC(N)=S)C1C2C3CC4C5CC(C42)C1C53 (stereo unspecified) | 14.1µM* | 1.1% | ? | i
COc1ccccc1NC(=O)CSC1=NC(=O)C(NC(C)=O)C(=O)N1 (stereo unspecified) | 17.6% | 1.7% | i | i
CCOc1ccccc1NS(=O)(=O)c1cccc2nsnc12 | 26.3% | 2.3% | i | i
N/C(CC1CC1(Cl)Cl)=N\OC(=O)c1ccccc1 (stereo unspecified) | 17.8µM* | -35.2% | i | i
O=C(Nc1ccc(F)cc1)C(c1cc2ccccc2o1)N1CCN(C(=O)c2ccco2)CC1 (stereo unspecified) | -2.5% | 0.8% | i | 22.4µM*
O=C(c1cnn2c(C(F)(F)F)cc(-c3ccc(F)cc3)nc12)N1CCc2ccccc2C1 | ? | -18.6% | i | .
CCCc1ccc(OCCNC(=O)C2CCCCC2)cc1 | -5.5% | 0.4% | i | i
CC(=O)Nc1ccc(-c2ccnc3c2CC(C)(C(=O)Nc2ccc(Cl)c(C(F)(F)F)c2)O3)cc1 (stereo unspecified) | 35.5µM* | -34.7% | i | ?
O=C(NCCc1ccccc1)Nc1nnc([C@H]2C[C@H](O)[C@@H](CO)O2)s1 | 19.3% | -0.8% | i | i
COc1ccc(Cn2nnnc2C(c2cc3cc(C)ccc3[nH]c2=O)N2CCOCC2)cc1 (stereo unspecified) | -19.4% | -1.1% | i | i
CCOC(=O)Cc1c(C)nc2c(-c3cccc(Br)c3)cnn2c1C | 5.2% | -1.0% | i | i
Cc1nc(-c2ccc(F)cc2)sc1CCNC(=O)c1ccc(OC(C)C)cc1 | 15.8µM* | . | i | i
Cc1cc(C)c2c(CCl)cc(=O)oc2c1 | 7.08µM* | -0.4% | i | i
CC1CCCN(CCOCCOc2ccc(Cl)cc2Br)C1 (stereo unspecified) | -19.7% | 0.4% | i | 7.08µM*
CCOC(=O)c1ccccc1NC(=O)COC(=O)c1cc([N+](=O)[O-])ccc1N1CCOCC1 | 17.8µM* | 4.2% | i | i
O=C(N/N=C/c1cn(-c2ccccc2)nc1-c1cc2ccccc2o1)c1ccccc1Br | -4.9% | -7.9% | i | i
COC(=O)Oc1nsnc1N1CCOCC1 | -12.0% | -40.1% | i | i
CCN(CC(=O)Nc1c(F)cccc1F)C(=O)C(C)SCc1nc2sc(C)c(C)c2c(=O)[nH]1 (stereo unspecified) | 11.4% | -2.0% | i | .
COc1ccc(N(CC(=O)Nc2cccc(N(C)S(C)(=O)=O)c2)S(=O)(=O)c2ccc(C)cc2)cc1 | 7.0% | 9.4% | i | 28.2µM*
SMILES | TDP-43 yeast inh | aSyn yeast inh | Abeta yeast res | FUS yeast rescue
COc1cccc(Oc2cnc(N)nc2-c2ccc(OC)cc2O)c1 | 10µM* | 2.3% | i | i
N=c1n(Cc2ccccc2)c2ccccc2n1Cc1ccccc1 | -10.1% | 0.9% | i | .
CCCOc1cccc(C(=O)NCCNC(=O)c2cnccn2)c1 | -7.1% | -6.6% | i | i
Cc1cc2ncn(CC(C)C)c2cc1C | -13.4%[9.22 µM] | 1.3% | i | i
Cc1cc(O)c(NC(=O)c2cc([N+](=O)[O-])ccc2Cl)cc1C | 14.1µM* | -2.9% | i | i
COCc1cccc(-c2csc(C(C)(O)c3ccccc3)n2)c1 (stereo unspecified) | 35.5µM* | -3.6% | i | i
COc1ccc(C2=CC(=O)CC(c3ccc(F)cc3)C2)cc1 (stereo unspecified) | 15.8µM* | 8.7% | i | i
Cc1cccc(-c2nnc(-c3cccc(NC(=O)Cc4cccs4)c3)o2)c1 | -8.8% | -9.2% | i | i
CCC(=O)c1ccc(OCc2ccc(C(=O)OC)cc2)c(OC)c1 | 19.6% | -12.3% | i | i
COc1ccc(CCC(=O)NNC(=O)Nc2ccc(C(C)=O)cc2)cc1 | -2.3% | 2.5% | i | i
Cc1cccc(C)c1Nc1nnc(SCc2nc3ccccc3s2)s1 | 13.8% | 6.3% | i | .
COC(=O)/C=C1\SC(=Nc2ccc(OC)cc2)NC1=O | 20.5% | 7.9% | i | i
CCc1ccccc1N1CSC2=C(C#N)C(c3cc(OC)c(OC)cc3OC)CC(=O)N2C1 (stereo unspecified) | 0.0316µM* | -5.6% | i | ?
CC(OC(=O)c1cccs1)C(=O)NCc1ccc2c(c1)OCO2 (stereo unspecified) | 1.6% | -4.1% | i | i
CC1(C)CC(=O)C(C=NCCCN2CCCC2=O)=C(O)C1 | -9.5% | 0.0% | i | i
CC(OC(=O)C1CC(O)CN1S(=O)(=O)c1ccccc1[N+](=O)[O-])C(=O)N1CCCCC1 (stereo unspecified) | -12.4% | -1.3% | i | i
Cc1nc(-c2ccccn2)nc(SCC(=O)N2CCOCC2)c1Cl | 13.5% | -1.2% | i | i
CCO/C(C)=N/Oc1cncnc1 | 0.0% | -5.1% | i | i
COc1ccc(S(=O)(=O)NC2CC(=O)N(c3ccc(C)c(C)c3)C2)cc1C (stereo unspecified) | 8.7% | 4.9% | i | i
CCn1cc(C(=O)N(C)c2ccccc2F)c2cc(OC)c(OC)cc2c1=O | 0.8% | -0.6% | i | i
Cc1nc(-c2ccccn2)nc(SCC(=O)c2ccccc2)c1Cl | 17.8µM* | 7.4% | i | i
CCN(/N=C/c1cccs1)c1cc(=O)n(C)c(=O)[nH]1 | 1.4% | -7.6% | i[9.22 µM] | i
Cc1ccc(S(=O)(=O)N(C)c2ccc(OCc3cccc(C)c3)cc2)cc1 | 7.3% | 1.8% | i | .
C[C@H]1CN([C@@H](C)CO)C(=O)CCCn2nncc2CO[C@H]1CN(C)C(=O)c1ccncc1 | ? | -1.2% | i | i
Cc1cccc(-n2ccnc2SCC(=O)Nc2ccc3c(c2)OCCO3)c1 | ? | 9.3% | i | i
CCOC(=O)Cc1nnc(-c2ccccc2)o1 | -6.6% | -4.3% | i | i
COc1ccc(-c2cc(-c3cc(OC)ccc3O)[nH]n2)cc1 | 25.1µM* | 5.8% | i | i
O=C(Nc1ccc2c(c1)CCC2)c1cccc(F)c1 | 19.1% | -3.7% | i | i
O=[N+]([O-])c1ccc(NCCOc2ccccc2Cl)nc1 | 22.5% | 2.0% | i | i
O=C(Nc1ccc(F)c(Cl)c1)C1Cc2c(-c3cccc(F)c3)ccnc2O1 (stereo unspecified) | 17.8µM* | ? | i | i

Compound activity (PubChem)
